Experimental data from PubChem BioAssay (NCATS).
Records with an inconclusive call do not appear. Calls of active or inactive are those of the source. Calls come from the whole dose curve; as a rule, active = well fitted curve in the direction sought with a large enough effect; inconclusive = small, poorly fitted or top-dose-only effect, or another doubt; inactive = no such curve, though single readings can be large; an effect the other way counts as inactive or inconclusive.

Legend:
MCC-13 = assay: qHTS assay to identify novel small-molecules to repurpose for Merkel cell carcinoma treatment (AID 1296009); settings: MCC and control cell lines, CellTiter-Glo viability, 72 h; series mostly up to 46 µM; note: nearly all actives have a fitted effect of over 60% in size
In short: (§1)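 Cells were treated for 72 hr at 37 degree celsius with compounds in 8- or 11-point dose response. Viability was read by CellTiter-Glo luminescence, normalized to no-cell (cytotoxicity) and DMSO controls.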

MCC-26 = assay: as above; settings: MCC and control cell lines, CellTiter-Glo viability, 72 h; series mostly up to 46 µM
In short: as §1

MKL-1 = assay: as above; settings: MCC and control cell lines, CellTiter-Glo viability, 72 h; series mostly up to 46 µM
In short: as §1

MKL-2 = assay: as above; settings: MCC and control cell lines, CellTiter-Glo viability, 72 h; series mostly up to 46 µM
In short: as §1

UISO = assay: as above; settings: MCC and control cell lines, CellTiter-Glo viability, 72 h; series mostly up to 46 µM
In short: as §1

WaGa = assay: as above; settings: MCC and control cell lines, CellTiter-Glo viability, 72 h; series mostly up to 46 µM
In short: as §1

C33A = assay: Primary qHTS to identify gynecologic anti-cancer compounds using libraries of approved drugs and bioactive compounds (AID 1345084); settings: Gynecologic cancer cell panel viability, ATPlite luminescence, 48 h; series mostly up to 57.5 µM; note: nearly all actives have a fitted effect of over 55% in size
In short: (§2)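 Measured: luminescence after ATPlite addition (15 min, RT). Exposure: 48 h, 37 C, 5% CO2.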

CAOV3 = assay: as above; settings: Gynecologic cancer cell panel viability, ATPlite luminescence, 48 h; series mostly up to 57.5 µM
In short: as §2

CASKI = assay: as above; settings: Gynecologic cancer cell panel viability, ATPlite luminescence, 48 h; series mostly up to 57.5 µM
In short: as §2

Es-2 = assay: as above; settings: Gynecologic cancer cell panel viability, ATPlite luminescence, 48 h; series mostly up to 57.5 µM
In short: as §2

HeLa = assay: as above; settings: Gynecologic cancer cell panel viability, ATPlite luminescence, 48 h; series mostly up to 57.5 µM
In short: as §2

JEG-3 = assay: as above; settings: Gynecologic cancer cell panel viability, ATPlite luminescence, 48 h; series mostly up to 57.5 µM
In short: as §2

PA-1 = assay: as above; settings: Gynecologic cancer cell panel viability, ATPlite luminescence, 48 h; series mostly up to 57.5 µM
In short: as §2

SKOV3 = assay: as above; settings: Gynecologic cancer cell panel viability, ATPlite luminescence, 48 h; series mostly up to 57.5 µM
In short: as §2

Tov-21-G = assay: as above; settings: Gynecologic cancer cell panel viability, ATPlite luminescence, 48 h; series mostly up to 57.5 µM
In short: as §2

Hek293T = assay: as above; settings: Gynecologic cancer cell panel viability, ATPlite luminescence, 48 h, control line for the selectivity index; series mostly up to 57.5 µM
In short: as §2

OV90 = assay: as above; settings: Gynecologic cancer cell panel viability, ATPlite luminescence, 48 h; series mostly up to 57.5 µM
In short: as §2

Measured: Potency

COc1cc(N)c(Cl)cc1C(=O)NC1CCN(Cc2ccccc2)CC1
not listed: Hek293T | OV90
inactive: all other assays above

O=C(Nc1cccc(C2=NCCN2)c1)Nc1cccc(C2=NCCN2)c1
not listed: CAOV3 | SKOV3 | Tov-21-G
inactive: all other assays above

NS(=O)(=O)c1cc2c(cc1Cl)NC(CC1CCCC1)NS2(=O)=O (stereo unspecified)
not listed: CAOV3
inactive: all other assays above

COc1ccc(C(=O)c2ccccc2O)c(O)c1
not listed: CAOV3
inactive: all other assays above

Nc1nc(N)c(-c2ccccc2)s1
not listed: PA-1
inactive: all other assays above

CCOc1ccc(NC(C)=O)cc1
not listed: OV90
inactive: all other assays above

CN(C)CCOC(c1ccc(Cl)cc1)c1ccccn1 (stereo unspecified)
inactive: MCC-13 | MCC-26 | MKL-1 | MKL-2 | UISO | WaGa | JEG-3

CC(O)Cn1cnc2c1c(=O)n(C)c(=O)n2C (stereo unspecified)
not listed: CAOV3 | PA-1
inactive: all other assays above

CC1=C(C(=O)O)N2C(=O)[C@@H](NC(=O)[C@H](N)c3ccccc3)[C@H]2SC1
not listed: CAOV3
inactive: all other assays above
